Compounds with a hit are over-represented: about 3.1% of the library has one in this group of screens.
ELG1 DNA repair: ELG1-dependent DNA repair inhibition. 330,000 compounds, 2.3% hits. HEK293T ELG1-luciferase reporter, luminescence, 16 h; DNA damage induced by 5-fluorouridine. AID 504467. Potency, µM (doses to about 46.1 µM), inactives show at the top dose activity change, negative = inhibition, usual class: inhibitors; further: potency means the concentration at half of the fitted maximal effect; on the % scale 0 is the no-effect control and ±100 the full control effect; nearly all actives have a fitted effect of over 55% in size
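In this reporter screen, reduction of luminescence relative to DMSO vehicle indicated activity. Compounds and 5-fluorouridine were added together to 2,000 cells per well, incubated for 16 hr at 37 °C, then developed with ONE-Glo.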
Nrf2 activator: Nrf2 pathway activation; AREc32 ARE-luciferase reporter (MCF7-derived line), luminescence, 24 h; Potency, µM (highest dose often 46.1 µM), without a hit: at the top dose activation, usual class: activators; 410,000 compounds, 0.31% hits; further: potency means the concentration at half of the fitted maximal effect; % of control where 0% means no effect; nearly all actives have a fitted effect of over 65% in size
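Luciferase luminescence (Steady-Glo, 30 min at room temperature) served as the read-out of ARE activation in AREc32 cells treated with compounds for 24 hr at 37 deg C.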
IL2 activator: activates IL-2 in a cell-based reporter assay; IL-2 activation reporter assay, cell-based qHTS; stimulated with anti-CD3/CD4/CD28 beads; in transgenic mouse T cells; activation, % (series mostly up to about 46 µM); 360,000 compounds, 0.065% hits; AID 652025; in the data active means activation above about 50%; inconclusive means mostly about 30% to 49%; further: 0% is about no effect
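Screening format: compound pinned onto unstimulated transgenic mouse T cells, 60 min incubation, then anti-CD3/anti-CD4/anti-CD28 bead stimulation for 18 hours at 37 degrees C, followed by EGFP and DsRed detection.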
BRCA1 expr up: increases BRCA1 expression; MCF7-BRCA1-FFLuc reporter, luminescence, 48 h; response scale: scaled: vehicle 0%, 10 µM genistein 100%; Potency, µM (titrated, usually from 46.1 µM), without a hit: at the top dose activation, most hits filed as activators; 380,000 compounds, 1.1% hits; AID 624202; further: potency means the concentration at half of the fitted maximal effect; nearly all actives have a fitted effect of over 80% in size
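MCF7-BRCA1-FFLuc, 2000 cells/well; 2 h attach, 37 °C/5% CO2; compound 48 h; luciferase substrate 15 min; luminescence end-point. Norm. to genistein 10 microM max activation and DMSO; concentration-response curves fitted.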
* = called active by the depositor; ? = inconclusive; / = no result given; [ ] = another dose, or the depositor's remark. Unless noted, the call rests on the fitted dose curve; in most records, active means well fitted curve in the direction sought with a large enough effect; inconclusive means small, poorly fitted or top-dose-only effect, or another doubt; inactive means no such curve, though single readings can be large; an effect the other way counts as inactive or inconclusive.

SMILES	ELG1 DNA repair	Nrf2 activator	IL2 activator	BRCA1 expr up
CCCNc1nc(Nc2ccc(C)c(Cl)c2)c2cnn(C)c2n1	15µM*	7%	-2	-55%
Cn1c(=O)c([N+](=O)[O-])c(N2CCSCC2)c2ccccc21	?	0%	0	-7%
CNc1ccc(C=C2C=Cc3ccccc32)cc1	/	10%	-1	21%
CC(C)(C)OC(=O)NCCCCCNC(=O)c1[nH]cnc1C(=O)Nc1ccc(Cl)cc1	21µM*	-4%	-4	-82%
CCCCOc1cccc(C(=O)Nc2cccc(-c3nc4ncccc4o3)c2C)c1	/	0%	/	/
CCOc1ccc(OCC)c(NC(=O)Cn2nc(CC)n3c(cc4sccc43)c2=O)c1	/	-1%	/	/
Nc1sc2c(c1C(=O)NCCc1ccccc1)CCCC2	/	/	0	/
CCN(c1ccccc1)S(=O)(=O)c1ccc(C(=O)Nc2cccc(NC(C)=O)c2)cc1	?	-1%	0	-25%
Cc1ccc(C(=O)c2cn(Cc3cc(C)ccc3C)c3nc(C)ccc3c2=O)cc1	/	-1%	/	-45%
COc1ccc(-n2ncc3c(NC(C)(C)CO)ncnc32)cc1	/	0%	/	/
Cc1ccc(OCC(=O)c2cc(C)n(C3CC3)c2C)c([N+](=O)[O-])n1	?	5%	0	0%
Fc1ccc(CNc2ccc(N3CCN(Cc4ccccc4)CC3)cc2)cc1	7.3µM*	0%[9.22 µM]	-4	-1%
COc1ccc(NC(=O)CNC(=O)Cn2c(C)cc3ccccc3c2=O)cc1OC	8.2µM*	0%	6	-20%
COC(=O)c1cccc(NC(=O)c2cc(OC)c(OC)c(OC)c2Br)c1	12µM*	4%	5	-36%
Cc1ccc2oc3c(c(=O)c2c1)C(c1cccc(O)c1)N(c1ccccn1)C3=O (configuration not stated)	16µM*	0%	1	-15%
CCCCN(CC)CCCNC(=O)Cn1nc(CC)n2c(cc3sccc32)c1=O	/	0%	/	/
COc1ccc(-c2cn(CC[C@@H]3CC[C@H](NC(=O)Cc4ccccn4)[C@@H](CO)O3)nn2)cc1	/	/	1	/
CC(C)(C)c1ccc(C(=O)NCCc2csc3nc(-c4ccccc4F)nn23)cc1	/	7%	/	/
CC(C)CCNC(=O)c1ccc2nc(CCc3ccccc3)oc2c1	/	1%	/	/
COCCNc1ncnc2c1[nH]c1ccccc12	15µM*	6%	-1	-46%
Oc1ccc(-c2nnc(SCC3CCCCC3)o2)cc1	?	2%	-4	6.3µM*
O=C(Cn1cnc2ccccc2c1=O)c1ccccc1	?	4%	-2	78%
COc1ccc(Cl)cc1C(=O)NC1=NCCS1	?	6%	0	16%
COc1ccc(C(=O)c2ccc(N3CCN(C(=O)c4ccc(F)cc4)CC3)c(F)c2)cc1Br	21µM*	0%	0	-26%
CC(C)c1cc(NCC2CCCO2)n2c(nc3ccccc32)c1C#N (configuration not stated)	16µM*	0%	-1	-40%
SMILES	ELG1 DNA repair	Nrf2 activator	IL2 activator	BRCA1 expr up
Cc1ccc(C(=O)NC(=S)N(C)C2CCCCC2)cc1	?	2%	-2	8.9µM*
Cn1c(=O)c2c(nc(CN3CCN(Cc4ccccc4)CC3)n2Cc2ccc(Cl)cc2)n(C)c1=O	21µM*	-1%	-3	-62%
Cc1cc(C)n(C(=O)/C(C#N)=N/Nc2cc(Cl)cc(Cl)c2)n1	16µM*	0%	-1	-66%
COc1ccc(OCC(=O)Nc2ccc(NC(=O)c3cccs3)c(OC)c2)cc1	?	-1%	-1	-6%
CCc1nc2ccc(C(=O)NC3CCN(Cc4ccccc4)CC3)cn2c1N(C)Cc1cc2ccccc2s1	/	-3%	-1	-57%
N/C(=N/OC(=O)c1ccccc1Cl)c1nonc1N	0%	13µM*	0	35%
COc1cccc(C(c2sc3nc(-c4ccco4)nn3c2O)N2CCN(C)CC2)c1 (configuration not stated)	/	0%	/	/
Cc1ccc(C(=O)Nc2nnc(S(=O)(=O)N(C)Cc3ccc(Cl)cc3)s2)cc1	/	0%	/	/
O=C(NC(c1ccc(-c2ccccc2)cc1)c1cnccn1)C1CCN(Cc2ccc3c(c2)OCO3)CC1 (configuration not stated)	/	-3%	-1	-74%
Cc1c(C=O)c2ccccn2c1C(=O)c1ccccc1	?	0%	0	3%
CC(=O)c1ccc(N2CCN(c3ncnc4c3c(-c3ccccc3)cn4-c3cccc(C)c3)CC2)cc1	/	0%	/	/
O=C(NC1CCCCCC1)C(=S)NCc1ccccc1	?	5%	0	11µM*
CCN(CC)S(=O)(=O)c1ccc(NC(=O)c2nn(C)c3c2CSc2ccccc2-3)cc1	/	0%	/	/
Cc1oc2ncn(CC(C)C)c(=O)c2c1C(=O)NCc1cccc(Cl)c1	/	-1%	/	0%
Cc1ccc(NC(=O)CSc2nc(C)c(C)c(C)n2)c([N+](=O)[O-])c1	-1%	0%[9.22 µM]	0	0%
Cc1cccc2cc(CN(CC3CCCO3)C(=O)c3ccco3)c(=O)[nH]c12 (configuration not stated)	8%	0%	-2	-18%
CCS(=O)(=O)N1CCC(c2nc(-c3ccc(C(F)(F)F)cc3)no2)CC1	6.3µM*	0%	-2	-71%
COc1ccc(/C=N/Nc2nncc3ccccc23)cc1	?	?	-1	7%
Cc1cc(C)cc(NC(=O)C(Cc2ccccc2)NS(=O)(=O)c2ccc3c(c2)CCC(=O)N3)c1 (configuration not stated)	/	0%	/	2%
CCN(c1ccccc1)S(=O)(=O)c1cc(NC(=O)Nc2ccccc2C#N)ccc1Cl	21µM*	4%	-2	-60%
Cc1cc2nc(-c3ccccc3)cc(=O)n2[nH]1	?	4%	-5	10µM*
NS(=O)(=O)c1cccc(NC(=O)c2cc(=O)c3ccccc3o2)c1	?	13µM*	0	-6%
COc1cc(-c2noc(-c3ccc(N(C)C)c([N+](=O)[O-])c3)n2)cc(OC)c1OC	/	0%	/	-8%
Cc1nn(CC(=O)c2ccccc2Cl)c(C)c1[N+](=O)[O-]	?	5%	6	10µM*
CC(C)COc1ccc(C(=O)Nc2ccc(SC(F)F)cc2)cc1	?	8%	3	8.9µM*
Cc1cc(C)c[n+](C2=C([O-])c3ccccc3C(=O)/C2=N\S(=O)(=O)c2cccs2)c1	12µM*	0%	0	-47%
O=C(Nc1cccc(C(=O)OCc2cc(=O)n3c4c(sc3n2)CCCC4)c1)c1cccc(F)c1	/	5%	/	/
Cc1ccc2c(C)nc(Nc3nc(CSc4nnnn4-c4ccccc4)cc(=O)[nH]3)nc2c1	8.2µM*	0%	-1	-87%
COc1ccc(OCCCC(=O)Nc2cccc(C(C)=O)c2)cc1	18µM*	0%	-3	-5%

Assay outcomes: PubChem, National Center for Advancing Translational Sciences (NCATS)
